Measurements reported in PubChem BioAssay (NCI).
About 83,000 compounds went through this panel and 20% of them were active in at least one assay; those are over-represented in the sample as a whole.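 Method: cells in 96-well plates; compound added at one concentration; 48 h incubation; percent growth measured; values under 10 scored active.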 Values without a mark were called inactive. Activity calls are given as the source filed them.

Experiments:
Experiment in all cases: NCI-60 one-dose screen, 48 h (100 = growth as untreated, 0 = no growth, -100 = all killed)
Settings in all cases: 10 µM unless noted
SK-MEL-2 melanoma = test system: SK-MEL-2 melanoma
EKVX NSCLC = test system: EKVX NSCLC
SN12C renal = test system: SN12C renal
UO-31 renal = test system: UO-31 renal
TK-10 renal = test system: TK-10 renal
ACHN renal = test system: ACHN renal
CAKI-1 renal = test system: CAKI-1 renal
A498 renal = test system: A498 renal
CCRF-CEM leukemia = test system: CCRF-CEM leukemia
MOLT-4 leukemia = test system: MOLT-4 leukemia
SR leukemia = test system: SR leukemia
RPMI-8226 leukemia = test system: RPMI-8226 leukemia
OVCAR-8 ovarian = test system: OVCAR-8 ovarian
OVCAR-5 ovarian = test system: OVCAR-5 ovarian
OVCAR-4 ovarian = test system: OVCAR-4 ovarian
SK-OV-3 ovarian = test system: SK-OV-3 ovarian
IGROV1 ovarian = test system: IGROV1 ovarian
OVCAR-3 ovarian = test system: OVCAR-3 ovarian
HS 578T breast = test system: HS 578T breast
NCI/ADR-RES ovarian = test system: NCI/ADR-RES ovarian

Compound | growth (SK-MEL-2 melanoma) | growth (EKVX NSCLC) | growth (SN12C renal) | growth (UO-31 renal) | growth (TK-10 renal) | growth (ACHN renal) | growth (CAKI-1 renal) | growth (A498 renal) | growth (CCRF-CEM leukemia) | growth (MOLT-4 leukemia) | growth (SR leukemia) | growth (RPMI-8226 leukemia) | growth (OVCAR-8 ovarian) | growth (OVCAR-5 ovarian) | growth (OVCAR-4 ovarian) | growth (SK-OV-3 ovarian) | growth (IGROV1 ovarian) | growth (OVCAR-3 ovarian) | growth (HS 578T breast) | growth (NCI/ADR-RES ovarian)
COc1ccc2[nH]cc(-c3nnc(N)nc3-c3cn(C)c4ncc(Br)cc34)c2c1 | 61.1% | 88.7% | 60.2% | 49.4% | 46.3% | 50.8% | 43.9% | 45.5% | 66.8% | 56.6% | 49.6% | 74.5% | 75.8% | 84.8% | 69.1% | 95.2% | 58.4% | 65.7% | 55.7% | 83.5%
CCCS(=O)(=O)N1CCCC(C(=O)Nc2nc3ccc(NC(=O)c4ccc(F)c(OC)c4F)cc3s2)C1 (stereo not given) | 49.7% | 39.7% | 65.5% | 38.8% | 75.3% | 46.7% | 43.2% | 84.3% | 14.9% | 0.124% (active) | 16.2% | 12.4% | 26.6% | 86% | 32.3% | 61.1% | 63.3% | 48.9% | 29.4% | 19.9%
Cc1ccc(C(=O)C(c2c[nH]c3ccccc23)c2c[nH]c3ccccc23)cc1 | 72.4% | 56.5% | -12.8% (active) | 26.4% | 111% | 17.9% | 18.7% | 108% | 5.91% (active) | 5.7% (active) | -6.82% (active) | -2.33% (active) | 44.2% | 46.7% | 43.7% | 94% | 35.8% | 29.2% | 83.2% | 24.8%
Cc1cc2nc3c4ccccc4n(CCNCCN(C)C)c3nc2cc1C | 25.4% | 73.2% | 25.3% | -16.5% (active) | 54.5% | 11% | 14.1% | 75.4% | 21.7% | 4.83% (active) | -1.38% (active) | -25.9% (active) | 24.2% | 39.5% | 33% | 68.8% | 20% | 40.5% | 44.9% | 24.6%
COc1ccc(-c2nc3cc(C)ccc3n2CC(=O)N=Nc2c(O)[nH]c3ccc(Cl)cc23)cc1 | 47.9% | -49.5% (active) | -62.6% (active) | 41.7% | 21.6% | 5.37% (active) | 33% | 101% | 54.9% | 11% | -7.22% (active) | 41.8% | -74.8% (active) | 3.51% (active) | -25.4% (active) | 13.7% | 18.3% | -13.8% (active) | -2.87% (active) | -30.8% (active)
O=C(c1ccc(OCCN2CCOCC2)cc1)C1[C@H](c2ccc(Cl)cc2)[C@@H](c2ccccc2)NC12C(=O)Nc1ccc(Cl)cc12 (stereo not given in full) | 35% | 23.1% | 13.5% | 19.1% | 49.7% | 9.92% (active) | 14.8% | 88% | 31% | -28.2% (active) | -46.3% (active) | 15.5% | 39% | 50.5% | 48.3% | 50.1% | 24% | 40.4% | 59.1% | 24.5%
C=C1CCC2C3(C)COC(c4cccs4)OC3CCC2(C)C1CC(Sc1ccccc1)C1=CCOC1=O (stereo not given) | 98.2% | 116% | 46.4% | 58.5% | 118% | 91.1% | 101% | 133% | 1.2% (active) | 52.9% | 46.1% | 16.1% | 66% | 102% | 83.6% | 131% | 95.5% | 86.1% | 112% | 2.64% (active)
COc1cc2c3c(n(CCCN4CCC[C@@H]4CO)c(=O)c2cc1OC)-c1cc2c(cc1C3=O)OCO2 | 120% | -70.6% (active) | -91.7% (active) | -92.5% (active) | 91.4% | -100% (active) | -94.6% (active) | 93.8% | 6.04% (active) | 5.36% (active) | -25.5% (active) | -28.4% (active) | -76.8% (active) | -98.7% (active) | -82.2% (active) | 27.1% | -88.9% (active) | -94.4% (active) | -6.35% (active) | -67.4% (active)
